The structures appear in SMILES notation. Several values for one entry are separate records, joined by “and”; a condition that tells them apart may be missing. Equal values may be shown once. Results filed as inconclusive are left out. A number with no mark means an inactive call. Activity calls are given as the source filed them. Unless noted, the call rests on the fitted dose curve; in most records, active means well fitted curve in either direction with a large enough effect (not every such curve was filed as active); inconclusive means small, poorly fitted or top-dose-only effect, or another doubt; inactive means flat fitted curve, though single readings scatter.

The nature of one test: Cell Viability - Hek293 (AID 427;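 active means compounds whose dose-response curve shows a full or clear partial loss of cell viability, called from curve shape rather than a numeric limit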;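 further: potency means the concentration at half of the fitted maximal effect; cells exposed to compound for 40 hours at 37 °C before reading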). The following applies: qHTS. In a few lines: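 AC50 values derive from Hill-modelled concentration-response of ATP-based luminescence, normalized between DMSO-only and 100 uM tamoxifen controls. Cells were exposed in complete culture medium for 40 hr at 37 °C before detection.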
(qHTS replaces the single test concentration by a dilution series.)
As to `CCCC(CCC)C(=O)O`, the Potency was more than 92 µM.

As to `NS(=O)(=O)c1cc2c(cc1Cl)NC=NS2(=O)=O`, the Potency was more than 92 µM.

For `CC(=O)Oc1ccccc1C(=O)O`, the Potency was more than 92 µM.

As for `Cn1cnc([N+](=O)[O-])c1Sc1ncnc2nc[nH]c12`, the Potency was 2.04 µM (active).

Regarding `NC(N)=NC(=O)c1nc(Cl)c(N)nc1N`, the Potency is more than 92 µM.

`O=c1[nH]cnc2[nH]ncc12`: the Potency is more than 92 µM.

Regarding `NC(=O)c1cnccn1`, the Potency is more than 92 µM.

A short description of a further test: Cell Viability - HepG2 (AID 433; calls by dose curve;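 further: potency means the concentration at half of the fitted maximal effect; potency for ATP loss meaning cytotoxicity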). The following applies: qHTS. The essentials:
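ATP luminescence (CellTiter-Glo) after 40 h compound exposure, 37 °C, HepG2, 1500 cells/well, complete medium. Normalized: DMSO = basal, 100 uM tamoxifen = 100% inhibition. AC50 via standard Hill equation.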
Consider `CCCC(CCC)C(=O)O`, for which the Potency was more than 92 µM.

For the molecule `NS(=O)(=O)c1cc2c(cc1Cl)NC=NS2(=O)=O`, the Potency was more than 92 µM.

As to `CC(=O)Oc1ccccc1C(=O)O`, the Potency is more than 92 µM.

On to `NC(N)=NC(=O)c1nc(Cl)c(N)nc1N`, for which the Potency is more than 92 µM.

In the case of `O=c1[nH]cnc2[nH]ncc12`, the Potency is more than 92 µM.

For `NC(=O)c1cnccn1`, the Potency is more than 92 µM.

A short description of another test: Cell Viability - MRC5 (AID 434; calls by dose curve;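 further: potency means the concentration at half of the fitted maximal effect; potency reflects cytotoxicity seen as loss of intracellular ATP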). The conditions noted are these: MRC5 lung fibroblast viability, qHTS. In a few lines: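 AC50 values come from Hill-equation fits of intracellular ATP loss, measured by CellTiter-Glo luminescence. Normal lung fibroblasts (MRC5) had 40 hr compound treatment at 37 C, normalized between DMSO and 100 uM tamoxifen.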
Take `CCCC(CCC)C(=O)O`: the Potency is more than 92 µM.

Consider `NS(=O)(=O)c1cc2c(cc1Cl)NC=NS2(=O)=O`, for which the Potency is more than 92 µM.

`CC(=O)Oc1ccccc1C(=O)O`: the Potency is more than 92 µM.

Take `Cn1cnc([N+](=O)[O-])c1Sc1ncnc2nc[nH]c12`: the Potency is more than 92 µM.

Regarding `NC(N)=NC(=O)c1nc(Cl)c(N)nc1N`, the Potency was more than 92 µM.

In the case of `O=c1[nH]cnc2[nH]ncc12`, the Potency was more than 92 µM.

Consider `NC(=O)c1cnccn1`, for which the Potency is more than 92 µM.

A short description of another test: Cell Viability - SK-N-SH (AID 435; calls by dose curve; further: potency means the concentration at half of the fitted maximal effect). The conditions noted are these: SK-N-SH neuroblastoma cell viability qHTS. From the text: NIH Chemical Genomics Center [NCGC]
NIH Molecular Libraries Screening Centers Network [MLSCN]
National Institutes of Environmental Health Sciences [NIEHS]
National Toxicology Program [NTP]
We have developed a 1536-well cell-based assay for quantitative high throughput screening (qHTS) against a number of cell lines to determine in vitro cytotoxicity of small molecules. This particular assay uses the SK-N-SH cell line which is derived from human neuroblastoma.
NCGC Assay Protocol Summary:
The CellTiter-Glo luminescent cell viability assay (Promega) is a homogeneous method to measure the number of viable cells in culture. The end point readout of this assay is based on quantitation of intracellular ATP, an indicator of metabolic activity, using the luciferase reaction. Luciferase catalyzes the oxidation of beetle Luciferin to oxyluciferin and light in the presence of ATP. The luminescent signal is proportional to amount of ATP present.
Using the CellTiter-Glo luminescent cell viability assay, the amount of cellular ATP was measured in the SK-N-SH cell line with complete culture medium following compound treatment for 40 hours. The assay was performed in opaque white Kalypsys 1536-well plates. In the screen, tamoxifen and doxorubicin were used as positive controls. Library compounds were measured for their ability to cause acute toxicity in the cell line, as reflected by a decrease in intracellular ATP levels, in a concentration-dependent manner. Data were normalized to the controls for basal activity (DMSO only) and 100% inhibition (100 uM tamoxifen). AC50 values were determined from concentration-response data modeled with the standard Hill equation.
qHTS protocol fo CellTiter Glo SK-N-SH cellular assay
[Step] [Parameter] [Value] [Description]
1. Reagent; 5 uL; 1500 SK-N-SH cells/well
2. Time; 5 hr; 37 °C incubation
4. Controls; 23 nL; Tamoxifen 0.34 uM to 100 uM & Doxorubicin 0.02 nM to 100 uM
5. Time; 40 hr; 37 °C incubation
6. Reagent; 5 uL; CellTiter Glo reagent
7. Time; 20 min; Room Temperature
8. Detection; Luminescence; Viewlux plate reader
Keywords: cell viability, cytotoxicity, SK-N-SH cell line, luminescence, NTPHTS, NTPHTS_NCGC, NIEHS, EPA, DSSTox, MLSMR, MLSCN, NIH Roadmap, qHTS, NCGC
As to `CCCC(CCC)C(=O)O`, the Potency is more than 92 µM.

As to `NS(=O)(=O)c1cc2c(cc1Cl)NC=NS2(=O)=O`, the Potency is more than 92 µM.

Take `CC(=O)Oc1ccccc1C(=O)O`: the Potency is more than 92 µM.

With `Cn1cnc([N+](=O)[O-])c1Sc1ncnc2nc[nH]c12`, the Potency is 0.529 µM (active).

Turning to `NC(N)=NC(=O)c1nc(Cl)c(N)nc1N`, the Potency is more than 92 µM.

With `O=c1[nH]cnc2[nH]ncc12`, the Potency is more than 92 µM.

As to `NC(=O)c1cnccn1`, the Potency was more than 92 µM.

A further test in a line: NFAT Signaling Pathway (AID 444).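 Further: carbachol stimulus at about its EC50 of 1 µM final; on the % scale 0 is the no-effect control and ±100 the full control effect.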 The conditions noted are these: Jurkat NFAT-bla M1, carbachol, beta-lactamase ratio, 5 h; at 17.2 µM (top of the series). The essentials:
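Read-out: CCF4 FRET ratio (460 nm/530 nm) after 1 h RT dye loading, used for %activity and AC50 from titration series. Cells: Jurkat NFAT-β-lactamase/M1 line, treated with compound plus 1 uM carbachol for 5 h, 37 °C.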
Regarding `Nc1nc2c(ncn2COCCO)c(=O)[nH]1`, the activity change, negative = inhibition was -0.796% and 22.4%.

For the molecule `N#Cc1ccc(C(c2ccc(C#N)cc2)n2cncn2)cc1`, the activity change, negative = inhibition is -8.25%.

With `Cc1[nH]c(=O)c(C#N)cc1-c1ccncc1`, the activity change, negative = inhibition was -20.1%.

For `O=c1n(CCCN2CCN(c3cccc(Cl)c3)CC2)nc2ccccn12`, the activity change, negative = inhibition was -9.78%.

Turning to `C[C@]12CCC(=O)C=C1CC[C@@H]1[C@@H]2[C@@H](O)C[C@@]2(C)[C@H]1CC[C@]2(O)C(=O)CO`, the activity change, negative = inhibition was 18.6%.

With `O=C1CCc2cc(OCCCCc3nnnn3C3CCCCC3)ccc2N1`, the activity change, negative = inhibition was -6.28%.

On to `Cc1cc2c(C(C)C)c(O)c(O)c(C=O)c2c(O)c1-c1c(C)cc2c(C(C)C)c(O)c(O)c(C=O)c2c1O`, for which the activity change, negative = inhibition is -68.3% (active).

Consider `NNCCc1ccccc1`, for which the activity change, negative = inhibition was -10.8%.

As for `N=c1nc(N2CCCCC2)cc(N)n1O`, the activity change, negative = inhibition is -4.8%.

On to `CCCCNc1cc(C(=O)O)cc(S(N)(=O)=O)c1Oc1ccccc1`, for which the activity change, negative = inhibition was 1.71% and -0.748%.

On to `C1COC(NC(C2CC2)C2CC2)=N1`, for which the activity change, negative = inhibition was -20.2% and 11.2%.

With `NS(=O)(=O)c1cc2c(cc1Cl)NC=NS2(=O)=O`, the activity change, negative = inhibition was -2.56% and 9.37%.

With `Nc1nc2ccc(OC(F)(F)F)cc2s1`, the activity change, negative = inhibition was 0.982% and -0.48%.

`Cc1ccc(N(CC2=NCCN2)c2cccc(O)c2)cc1`: the activity change, negative = inhibition was -19.1% and -11.9% and 3.66%.

As to `Nc1ccc(S(=O)(=O)Nc2ccnn2-c2ccccc2)cc1`, the activity change, negative = inhibition was -4.12%.

Regarding `Cn1cnc([N+](=O)[O-])c1Sc1ncnc2nc[nH]c12`, the activity change, negative = inhibition was 13.3%.

As to `NC(N)=NC(=O)c1nc(Cl)c(N)nc1N`, the activity change, negative = inhibition is 8.59% and -17.4%.

Take `Cc1ccccc1C(OCCN(C)C)c1ccccc1` (stereo not given): the activity change, negative = inhibition was -85.9% (active).

For `Clc1cccc(Cl)c1NC1=NCCN1`, the activity change, negative = inhibition was -11.5%.

Take `Cc1cnc(NC(=O)C2=C(O)c3ccccc3S(=O)(=O)N2C)s1`: the activity change, negative = inhibition was -9.71%.

As to `Cc1oncc1C(=O)Nc1ccc(C(F)(F)F)cc1`, the activity change, negative = inhibition was 0.0794% and 7.99%.

Consider `COc1ccc2nc(S(=O)Cc3ncc(C)c(OC)c3C)[nH]c2c1` (stereo not given), for which the activity change, negative = inhibition is -26.1% and -10.4%.

As for `N[C@@H]1CONC1=O`, the activity change, negative = inhibition was -1.83%.

Turning to `CCOC(=O)C1=C[C@@]2(CC)CCCN3CCc4c(n1c1ccccc41)[C@H]32`, the activity change, negative = inhibition is -3.7%.

For `CNC[C@H](O)c1cccc(O)c1`, the activity change, negative = inhibition is -25.3%.

Staying with this test, now noted: Jurkat NFAT-bla M1, carbachol, beta-lactamase ratio, 5 h; at 38 µM (top of the series).
`O=NN(CCCl)C(=O)NCCCl`: the activity change, negative = inhibition is -7.61%.

With `Nc1nc2c(ncn2COCCO)c(=O)[nH]1`, the activity change, negative = inhibition was 9.44%.

As for `Cc1[nH]c(=O)c(C#N)cc1-c1ccncc1`, the activity change, negative = inhibition is -0.614%.

Regarding `O=c1n(CCCN2CCN(c3cccc(Cl)c3)CC2)nc2ccccn12`, the activity change, negative = inhibition is -3.74%.

Consider `CCCC(CCC)C(=O)O`, for which the activity change, negative = inhibition is 4.56%.

Consider `O=C1CCc2cc(OCCCCc3nnnn3C3CCCCC3)ccc2N1`, for which the activity change, negative = inhibition is -9.05%.

Regarding `NNCCc1ccccc1`, the activity change, negative = inhibition was -17.1%.

Take `N=c1nc(N2CCCCC2)cc(N)n1O`: the activity change, negative = inhibition is 7.52%.

Regarding `CCCCNc1cc(C(=O)O)cc(S(N)(=O)=O)c1Oc1ccccc1`, the activity change, negative = inhibition was 7.04%.

On to `C1COC(NC(C2CC2)C2CC2)=N1`, for which the activity change, negative = inhibition is -2.75%.

As to `NS(=O)(=O)c1cc2c(cc1Cl)NC=NS2(=O)=O`, the activity change, negative = inhibition is 8.02%.

In the case of `Nc1nc2ccc(OC(F)(F)F)cc2s1`, the activity change, negative = inhibition was 13.4%.

Turning to `Cc1ccc(N(CC2=NCCN2)c2cccc(O)c2)cc1`, the activity change, negative = inhibition was -12.9%.

`CC(=O)Oc1ccccc1C(=O)O`: the activity change, negative = inhibition was 2.25%.

As to `NCCc1ccc(O)c(O)c1`, the activity change, negative = inhibition is 11.4%.

Take `Nc1ccc(S(=O)(=O)Nc2ccnn2-c2ccccc2)cc1`: the activity change, negative = inhibition is 1.19%.

Take `Cn1cnc([N+](=O)[O-])c1Sc1ncnc2nc[nH]c12`: the activity change, negative = inhibition is 19.1%.

On to `NC(N)=NC(=O)c1nc(Cl)c(N)nc1N`, for which the activity change, negative = inhibition is -2.5%.

Take `Clc1cccc(Cl)c1NC1=NCCN1`: the activity change, negative = inhibition is -5.97%.

In the case of `Cc1cnc(NC(=O)C2=C(O)c3ccccc3S(=O)(=O)N2C)s1`, the activity change, negative = inhibition is 11.3%.

Consider `O=c1[nH]cnc2[nH]ncc12`, for which the activity change, negative = inhibition is 5.26%.

`Cc1oncc1C(=O)Nc1ccc(C(F)(F)F)cc1`: the activity change, negative = inhibition was -5.42%.

On to `N[C@@H]1CONC1=O`, for which the activity change, negative = inhibition was -6.1% and -4.54% and -4.29%.

Consider `NC[C@H](O)c1ccc(O)c(O)c1`, for which the activity change, negative = inhibition is -7.25% and 5.9%.

For the molecule `CCOC(=O)C1=C[C@@]2(CC)CCCN3CCc4c(n1c1ccccc41)[C@H]32`, the activity change, negative = inhibition is 0.129%.

For `NC(=O)c1cnccn1`, the activity change, negative = inhibition was 2.31%.

In the case of `CNC[C@H](O)c1cccc(O)c1`, the activity change, negative = inhibition was -0.528%.

On to `Cc1cn[nH]c1`, for which the activity change, negative = inhibition is -5.73%.

These data come from PubChem BioAssay (NCATS).
